Source: PubChem BioAssay (NCATS)
Results filed as inconclusive are left out. Activity calls are given as the source filed them. Calls come from the whole dose curve; as a rule, active = well fitted inhibition curve with a large enough effect; inconclusive = small, poorly fitted or top-dose-only effect; inactive = flat fitted curve, though single readings scatter.

Tested on: CP238
Assay: qHTS profiling for inhibitors of Plasmodium falciparum proliferation (AID 504749); note: nearly all actives have a fitted effect of over 60% in size;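 for activity, negative = inhibition: 0% = DMSO vehicle and full inhibition = artemisinin control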
Conditions: P. falciparum in erythrocytes, SYBR Green DNA, 72 h; series mostly up to 28.7 µM; activity, negative = inhibition: at the top concentration
Summary of the method: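 SYBR Green fluorescence (ex 485 nm, em 535 nm) reports parasite DNA after 72 h compound exposure of infected red cells at 0.3% parasitemia, 2.5% hematocrit; signal normalized to 0.29 uM artemisinin and vehicle wells.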
Potency is the fitted concentration of half-maximal effect.

**Q.** How did the “activity, negative = inhibition” value turn out when `Nc1ccc(S(N)(=O)=O)cc1` was run?
**A.** 4.9% (inactive)

**Q.** Which “activity, negative = inhibition” value does the source give for `C[C@H](Cn1cnc2c(N)ncnc21)OCP(=O)(O)O` here?
**A.** 0.531% (inactive)

**Q.** For `CCOc1cc(CC(=O)N[C@@H](CC(C)C)c2ccccc2N2CCCCC2)ccc1C(=O)O`, which “activity, negative = inhibition” value is on record?
**A.** 0.465% [at 12.8 µM] (inactive)

**Q.** How did the “activity, negative = inhibition” value turn out when `Oc1ccc(OCc2ccccc2)cc1` was run?
**A.** -0.405% [at 12.8 µM] (inactive)

**Q.** How did the Potency turn out when `Cc1cccc(C)c1OCC(=O)N[C@@H](Cc1ccccc1)[C@@H](O)C[C@H](Cc1ccccc1)NC(=O)[C@H](C(C)C)N1CCCNC1=O` was run?
**A.** 5010 nM (active)

**Q.** How did the “activity, negative = inhibition” value turn out when `CNC[C@@H](O)[C@@H](O)[C@H](O)[C@H](O)CO` was run?
**A.** 8.8% (inactive)

**Q.** Which “activity, negative = inhibition” value does the source give for `CCC1=C(C)CN(C(=O)NCCc2ccc(S(=O)(=O)NC(=O)NC3CCC(C)CC3)cc2)C1=O` (configuration not stated) here?
**A.** 3.93% (inactive)

**Q.** For `COc1cc(OC)c(C(=O)CCCN2CCCC2)c(OC)c1`, which “activity, negative = inhibition” value is on record?
**A.** 0.196% [at 12.8 µM] (inactive)

**Q.** For `O=P(O)(O)C(O)(Cn1ccnc1)P(=O)(O)O`, which “activity, negative = inhibition” value is on record?
**A.** 1.37% (inactive)

**Q.** For `c1ccc2[nH]c(-c3cscn3)nc2c1`, which “activity, negative = inhibition” value is on record?
**A.** -27.5% (inactive)

**Q.** How did the “activity, negative = inhibition” value turn out when `Cc1cc2cc3c(C)cc(=O)oc3c(C)c2o1` was run?
**A.** 12.7% [at 12.8 µM] (inactive)

**Q.** For `CC(C)[C@H](N)C(=O)OCCOCn1cnc2c(=O)[nH]c(N)nc21`, which “activity, negative = inhibition” value is on record?
**A.** 7.39% (inactive)

**Q.** With `CCCCN(CCCC)CCC(O)c1cc2c(Cl)cc(Cl)cc2c2cc(C(F)(F)F)ccc12` (configuration not stated) as the molecule, how does the Potency read?
**A.** 7.9 nM (active)

**Q.** For `Nc1cc(C(Cl)=C(Cl)Cl)c(S(N)(=O)=O)cc1S(N)(=O)=O`, which “activity, negative = inhibition” value is on record?
**A.** 6.54% [at 12.8 µM] (inactive)

**Q.** For `C[C@]12CCC(=O)C=C1CC[C@@H]1[C@H]2[C@@H](O)C[C@@]2(C)[C@H]1CC[C@]2(O)C(=O)CO`, which “activity, negative = inhibition” value is on record?
**A.** 3.63% (inactive)

**Q.** `Cc1c(OCC(F)(F)F)ccnc1CS(=O)c1nc2ccccc2[nH]1` (configuration not stated) was tested. Which “activity, negative = inhibition” value did it give?
**A.** 0.352% (inactive)

**Q.** How did the “activity, negative = inhibition” value turn out when `C[Se]CCC(N)C(=O)O` (configuration not stated) was run?
**A.** -0.0567% (inactive)

**Q.** Which Potency does the source give for `CN(C)c1ccc2nc3ccc(=[N+](C)C)cc-3sc2c1` here?
**A.** 100 nM (active)

**Q.** Which “activity, negative = inhibition” value does the source give for `O=C(NCCO[N+](=O)[O-])c1cccnc1` here?
**A.** 7.61% (inactive)

**Q.** Which “activity, negative = inhibition” value does the source give for `CCCCc1ccc2nc(NC(=O)OC)[nH]c2c1` here?
**A.** 1.35% [at 12.8 µM] (inactive)

**Q.** How did the “activity, negative = inhibition” value turn out when `O=C(O)c1cccc(-c2noc(-c3ccccc3F)n2)c1` was run?
**A.** -0.809% (inactive)

**Q.** `O=C(O)c1cc(=O)c2c(OCC(O)COc3cccc4oc(C(=O)O)cc(=O)c34)cccc2o1` was tested. Which “activity, negative = inhibition” value did it give?
**A.** 6.65% (inactive)

**Q.** `CC1(C)NC(=O)N(c2ccc([N+](=O)[O-])c(C(F)(F)F)c2)C1=O` was tested. Which “activity, negative = inhibition” value did it give?
**A.** 5.75% (inactive)

**Q.** How did the “activity, negative = inhibition” value turn out when `O=C(O)CCNC(=O)c1ccc(N=Nc2ccc(O)c(C(=O)O)c2)cc1` was run?
**A.** 1.99% (inactive)

**Q.** `Cc1ncc([N+](=O)[O-])n1CC(C)O` (configuration not stated) was tested. Which “activity, negative = inhibition” value did it give?
**A.** 7.29% (inactive)

**Q.** With `Cc1nc2n(c(=O)c1CCN1CCC(c3noc4cc(F)ccc34)CC1)CCCC2` as the molecule, how does the “activity, negative = inhibition” value read?
**A.** 1.42% (inactive)

**Q.** `N[C@@H](Cc1cc(I)c(Oc2cc(I)c(O)c(I)c2)c(I)c1)C(=O)O` was tested. Which “activity, negative = inhibition” value did it give?
**A.** -6.15% (inactive)
